In article PMC12723454:
These entries were drawn from the full list. How many sequences the whole screen found active is unknown.

B1: HHH_b1_08438_000000177_dldesign_0_cycle1_af2pred_0001 (protein)
chain: GGSGGSAEEEVEKLIEEAKNNPDKEKAEELLSRALKLADAAGNVDLRSKTMNALFDVLGGSGGSG
B2: HHH_b1_01197_000000280_dldesign_0_cycle1_af2pred_0001 (protein)
chain: GGSGGSGKSSEIDKLLNEVLKLGKEEEYLKIMSLKMDYLETGDEEIFKEAKELAKKVIGGSGGSG
B3: HHH_b2_07220_000000120_dldesign_0_cycle1_af2pred_0001 (protein)
chain: SGGSEESKKLVEETIKKAKKLVEEGNPLEAKILLRKTLLDLSELGDDEGFSKLSKFLDEIEGGSG
B4: HHH_b1_00135_000000286_dldesign_0_cycle1_af2pred_0001 (protein)
chain: SGGSLAVETAKEYLEMVKSYAEEGDKEEAQFFADIIKLLAESENNPELKKIYEEAKKIVEEGGSG
B5: HHH_b1_08653_000000138_dldesign_0_cycle1_af2pred_0001 (protein)
chain: GSGGSGASLAAEDILRAMRQFARAGKPEAVRDLAKKGIKIMTEAGRPDEAKRIEEELARLGGSGG
B6: HHH_b1_02099_000000008_dldesign_0_cycle1_af2pred_0001 (protein)
chain: SGGSMEELDECARLLNELAHAIEEGNKEKFEELYKKARELIEKLGDEALLKALDELEEAFYGGSG
B7: ac710d00df0a15e663fb636f306744b3_0001_1_000000013_dldesign_0_cycle1_af2pred_0001 (protein)
chain: GIRERAREMAKKHGVSDEELQPVIDLVEKMRAEGKSIEEIARELGEKLAETGNKAYACVLEALAE

Each binder was assayed against Flpp3 (assay: yeast display titration).

Q: For B1, which apparent Kd is on record?
A: > 11.6 µM (inactive)

Q: For B2, which apparent Kd is on record?
A: > 5.39 µM (inactive)

Q: How did the apparent Kd turn out when B3 was run?
A: > 4.46 µM (inactive)

Q: With B4 as the binder, how does the apparent Kd read?
A: > 7.9 µM (inactive)

Q: Which apparent Kd does the source give for B5 here?
A: > 134 µM (inactive)

Q: How did the apparent Kd turn out when B6 was run?
A: > 0.105 µM (inactive)

Q: For B7, which apparent Kd is on record?
A: > 0.105 µM (inactive)
